Screening data (PubChem BioAssay)
N370S GC = inhibits or activates N370S mutant glucocerebrosidase; P04062; N370S GC spleen homogenate, 4MU-glucoside fluorescence; Potency, µM (titrated, usually from 59.4 µM), for the others: at the top dose activity change, negative = inhibition, usual class: inhibitors; 330,000 tested, 0.092% active;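 note: potency is the fitted concentration of half-maximal effect; 0% = full enzyme activity and -100% = no enzyme basal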
pAkt inh = blocks phosphorylation of Akt | activity change, % for hits at 50 µM | 360,000 tested, 0.32% active | Neuro2A IGF-stimulated pAkt S473 HTRF, 20 min; active compounds read low; in the data active = activity change below about -80%; inconclusive = mostly about -51% to -80%; note: % is set by controls: 0 for no effect and ±100 for the full control effect
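Neuro2A cells (4,500/well, DMEM with 0.5% FBS) were treated with compound at a single 50 µM final concentration, stimulated with 6 nM IGF for 20 min at 37 °C, and lysed. Phospho-Akt Ser473 was read by HTRF as 665/615 ratio ×10^4.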
rTrxR1 inhibitor = rat TrxR1 inhibition; O89049; recombinant rTrxR1, NADPH fluorescence consumption, selenite substrate; Potency, µM (highest dose often 114 µM), inactives show top-dose activity change, negative = inhibition, actives largely listed as inhibitors; 390,000 tested, 1% active; note: potency is the fitted concentration of half-maximal effect; % is set by controls: 0 for no effect and ±100 for the full control effect; nearly all actives have a fitted effect of over 65% in size
Target sequence (O89049 whole entry, looked up): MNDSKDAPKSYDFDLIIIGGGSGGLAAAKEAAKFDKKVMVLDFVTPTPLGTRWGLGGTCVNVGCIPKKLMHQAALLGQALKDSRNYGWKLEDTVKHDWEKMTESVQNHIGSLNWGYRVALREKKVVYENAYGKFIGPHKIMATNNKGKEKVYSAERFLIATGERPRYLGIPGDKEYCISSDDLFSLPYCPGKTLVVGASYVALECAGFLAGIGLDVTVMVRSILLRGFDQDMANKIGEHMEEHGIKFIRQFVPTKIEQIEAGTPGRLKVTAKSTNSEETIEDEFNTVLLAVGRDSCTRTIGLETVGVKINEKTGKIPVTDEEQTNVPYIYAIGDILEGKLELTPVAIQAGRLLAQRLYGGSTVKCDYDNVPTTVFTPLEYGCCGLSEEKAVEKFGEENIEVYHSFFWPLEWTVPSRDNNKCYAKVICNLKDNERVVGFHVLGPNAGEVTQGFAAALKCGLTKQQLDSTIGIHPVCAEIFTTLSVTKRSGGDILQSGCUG
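Rat TrxR1 (90 nM in the dispensed reagent) was pre-reduced with 400 uM NADPH for 5 min at room temperature, then incubated with compound for 15 min. After 400 uM selenite was added, NADPH fluorescence (Ex 340/Em 450 nm) was followed for 8 min.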
A-T KAP1 phos = potential ataxia-telangiectasia treatments restoring KAP-1 phosphorylation; F2112 A-T fibroblasts, KAP-1 phosphorylation AlphaLISA; neocarzinostatin DNA damage 30 min before lysis; Potency, µM (series often up to 57.5 µM), for the others: top-dose activation, most hits filed as activators; 320,000 tested, 0.19% active; note: potency is the fitted concentration of half-maximal effect; % of control where 0% means no effect; nearly all actives have a fitted effect of over 45% in size
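hTERT-immortalized A-T patient fibroblasts (F2112), 500 cells/well in OPTI-MEM, 1% FBS, got compounds for 60 min, then NCS for 30 min at 37C. Lysates were then assayed for phospho-KAP-1 by AlphaLISA (anti-pKAP1 donor, anti-KAP1 acceptor beads), 6 hr at 25C.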
TrxR1 substrate = is turned over as a substrate by rat TrxR1 | 390,000 tested, 0.01% active | AID 588456 | purified TrxR1 substrate turnover, NADPH consumption readout | Potency, µM (titrated, usually from 114 µM), inactives show at the top dose activity change, negative = substrate turnover | O89049; note: potency is the fitted concentration of half-maximal effect; % is set by controls: 0 for no effect and ±100 for the full control effect; nearly all actives have a fitted effect of over 50% in size
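Rat TrxR1, dispensed at 90 nM, was prereduced with 400 uM NADPH (final) for 5 min at ~22 deg C, then incubated with compound 15 min before 400 uM selenite. A first-read NADPH fluorescence drop versus no-compound background flagged substrates.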
Pin1 inhibitor = human Pin1 inhibition | Pin1 FP peptide displacement, HiFluor488, 10 min | Potency, µM (titrated, usually from 115 µM), for the others: at the highest dose activity, negative = inhibition, actives largely listed as inhibitors | 390,000 tested, 0.009% active; active = well fitted inhibition curve with a large enough effect in the polarisation, with a control signal flat, not every such curve was filed as active; inconclusive = small, poorly fitted or top-dose-only effect, or effect the other way, or a change in a side signal; inactive = no such curve, though single readings can be large or run the other way; the % refers to the polarisation; note: potency is the fitted concentration of half-maximal effect; % is set by controls: 0 for no effect and ±100 for the full control effect
The depositor's hits bear a star; [ ] = another dose, or the depositor's remark. The list is not random: actives were taken first. Their share in the collection is about 1.4%. Unless noted, calls come from the whole dose curve; as a rule, active = well fitted curve in the direction sought with a large enough effect; inconclusive = small, poorly fitted or top-dose-only effect, or another doubt; inactive = no such curve, though single readings can be large; an effect the other way counts as inactive or inconclusive.

Screening Cc1cc(C)n(-c2nc3ccccc3nc2N2CCN(c3cccc(C(F)(F)F)c3)CC2)n1 returned rTrxR1 inhibitor 1%, TrxR1 substrate 1% and Pin1 inhibitor -7%.
COc1ccc(/C=N\Nc2ccc([N+](=O)[O-])cc2[N+](=O)[O-])c(C(=O)O)c1OC was read as N370S GC -10%, pAkt inh inactive, rTrxR1 inhibitor 50µM*, A-T KAP1 phos -16%, TrxR1 substrate -19% and Pin1 inhibitor -1%.
For COc1ccccc1OC(=O)Nc1ccc(Cl)cc1 the results were N370S GC 5%, pAkt inh inactive, rTrxR1 inhibitor 2%, A-T KAP1 phos 0.71µM*, TrxR1 substrate -5% and Pin1 inhibitor -3%.
COc1ccc(N/C(=C(/C(Cl)=C(Cl)Cl)[N+](=O)[O-])n2nnc3ccccc32)cc1 was read as N370S GC 1%.
Screening CN1CCN(Cc2nc3ccccc3c(=O)n2Cc2nc(-c3ccc4ccccc4c3)cs2)CC1 returned N370S GC 11µM*, pAkt inh inactive, rTrxR1 inhibitor 28%, A-T KAP1 phos -3%, TrxR1 substrate 1% and Pin1 inhibitor 7%.
COc1ccc(NC(=O)CN2CCCN(Cc3ccc(Cl)cc3)S2(=O)=O)cc1Cl was read as rTrxR1 inhibitor 20%, TrxR1 substrate -3% and Pin1 inhibitor 45%.
For COc1ccc(C2Nc3ccccc3C(=O)N2Cc2ccccc2)cc1COc1ccc(C)cc1 (stereo not given) the results were Pin1 inhibitor 8%.
Screening COc1ccc(N2CCN(CCC(=O)c3ccc4ccccc4c3)CC2)cc1 returned N370S GC -9%, pAkt inh inactive, rTrxR1 inhibitor 1.8µM*, A-T KAP1 phos -14%, TrxR1 substrate 5% and Pin1 inhibitor 2%.
`Cc1ccc(NC(=O)c2nc3nccc(C)n3n2)c(C)c1` gave N370S GC -4%, pAkt inh inactive, rTrxR1 inhibitor 23%, A-T KAP1 phos 8%, TrxR1 substrate 2% and Pin1 inhibitor 9%.
Screening COc1cccc(C2c3c(ncn(-c4cccnc4)c3=N)Oc3ccc4ccccc4c32)c1 (stereo not given) returned Pin1 inhibitor 4%.
`O=C1ON=C(c2ccc(Cl)cc2)/C1=C/c1ccc(O)cc1` gave N370S GC -9%, pAkt inh inactive, rTrxR1 inhibitor 3.2µM*, A-T KAP1 phos -4%, TrxR1 substrate 2%[57.1 µM] and Pin1 inhibitor -1%.
Screening COc1cc(NC(C)=O)c2ncccc2c1NC(C)=O returned N370S GC -7%, pAkt inh inactive, rTrxR1 inhibitor -33%[57.1 µM], A-T KAP1 phos 35µM*, TrxR1 substrate -12%[57.1 µM] and Pin1 inhibitor -13%.
Screening CCC(C)NC(=O)c1cc2c(=O)n3ccccc3nc2s1 (stereo not given) returned N370S GC inconclusive, pAkt inh inactive, rTrxR1 inhibitor -6%, A-T KAP1 phos 22%, TrxR1 substrate 412% and Pin1 inhibitor 2%.
Screening Cc1ccc(NC(=O)C(=Cc2ccc(C(=O)O)cc2)C(=O)Nc2ccc(C)cc2C)c(C)c1 returned N370S GC 11%, pAkt inh inactive, rTrxR1 inhibitor -31%, A-T KAP1 phos 20µM*, TrxR1 substrate -5% and Pin1 inhibitor -4%.
N#Cc1nc(Nc2cc(Cl)cc(Cl)c2)nc(NC2CCCC2)n1 was read as Pin1 inhibitor 8%.
O=C(CCl)NC(=O)NC12CC3CC(CC(C3)C1)C2 was read as N370S GC -4%, pAkt inh inactive, rTrxR1 inhibitor 14µM*, A-T KAP1 phos -6%, TrxR1 substrate 8% and Pin1 inhibitor -3%.
COc1ccccc1NC(=O)Cn1c(=O)n(Cc2ccco2)c(=O)c2oc3ccccc3c21 was read as rTrxR1 inhibitor 22%, TrxR1 substrate -4% and Pin1 inhibitor 4%.
